Source: PubChem (National Center for Advancing Translational Sciences (NCATS))
Rows were chosen to be rich in hits. Some 7.3% of all compounds tested hit in one or more screens of this group.
ELG1 genotoxic = inducers of genotoxicity in HEK293T ELG1-luciferase cells | AID 504466 | Potency, µM (titrated, usually from 46 µM), most hits filed as activators | hit rate 1.3% among 330,000 | HEK293T ELG1-luciferase reporter, luminescence, 16 h; further: nearly all actives have a fitted effect of over 60% in size
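HEK293T cells expressing luciferase-tagged ELG1 were exposed to compound or DMSO vehicle for 16 hr at 37 °C and 5% CO2. Luciferase activity was then measured with ONE-Glo after 30 min at room temperature.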
NPC1 prom act = NPC1 promoter activation; Potency, µM (doses to about 9.22 µM), hits mostly activators; AID 485313; Huh7 NPC1 promoter luciferase reporter, 24 h; hit rate 2.4% among 320,000; further: nearly all actives have a fitted effect of over 60% in size
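Luciferase expression driven by the NPC1 promoter was measured in stably transfected Huh7 cells after a 24 h compound incubation, using a luciferase reagent and a luminescence read.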
SMN2 splice enh = increases expression of the SMN2 splice variant | HEK293 SMN2-luciferase splicing reporter, luminescence, 30-36 h | Potency, µM (titrated, usually from 46.1 µM), hits mostly activators | hit rate 2.8% among 210,000 | AID 1458; further: nearly all actives have a fitted effect of over 55% in size
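HEK293 cells carry an SMN2 minigene-luciferase reporter in which exon 7 inclusion puts luciferase in frame. Cells were seeded at 2000 cells/well, attached for 10-12 hours, then exposed to compounds for 30-36 hours at 37C before ONE-Glo luminescence.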
Rab9 prom act = activators of Rab9 promoter; Huh7 Rab9 promoter-luciferase reporter, luminescence, 24 h; Potency, µM (doses to about 9.22 µM), actives largely listed as activators; hit rate 2.8% among 320,000; AID 485297; further: nearly all actives have a fitted effect of over 60% in size
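Promoter activation is measured as luciferase luminescence in Huh7 cells stably transfected with a Rab9 promoter–luciferase construct, following 24 h compound exposure at 37 °C and 10 min reagent incubation at ambient temperature.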
uPA generation = cell surface uPA generation inhibition | cell surface uPA generation assay, qHTS | Potency, µM (top dose mostly 38.3 µM), actives largely listed as inhibitors | hit rate 0.31% among 330,000; active means well fitted inhibition curve with a large enough effect; inconclusive means small, poorly fitted or top-dose-only effect; inactive means no such curve, though single readings can be large or run the other way; tested in mouse RAW 264.7 cells; further: nearly all actives have a fitted effect of over 55% in size
FLuc modulator = counter-screen for miR-21 project: firefly luciferase inhibitors or activators | P08659 | purified FLuc, Km substrates, luminescence inhibition | Potency, µM (doses to about 57.5 µM), usual class: inhibitors | hit rate 6.9% among 360,000 | AID 588342; further: nearly all actives have a fitted effect of over 55% in size
Target sequence (P08659 whole entry, looked up): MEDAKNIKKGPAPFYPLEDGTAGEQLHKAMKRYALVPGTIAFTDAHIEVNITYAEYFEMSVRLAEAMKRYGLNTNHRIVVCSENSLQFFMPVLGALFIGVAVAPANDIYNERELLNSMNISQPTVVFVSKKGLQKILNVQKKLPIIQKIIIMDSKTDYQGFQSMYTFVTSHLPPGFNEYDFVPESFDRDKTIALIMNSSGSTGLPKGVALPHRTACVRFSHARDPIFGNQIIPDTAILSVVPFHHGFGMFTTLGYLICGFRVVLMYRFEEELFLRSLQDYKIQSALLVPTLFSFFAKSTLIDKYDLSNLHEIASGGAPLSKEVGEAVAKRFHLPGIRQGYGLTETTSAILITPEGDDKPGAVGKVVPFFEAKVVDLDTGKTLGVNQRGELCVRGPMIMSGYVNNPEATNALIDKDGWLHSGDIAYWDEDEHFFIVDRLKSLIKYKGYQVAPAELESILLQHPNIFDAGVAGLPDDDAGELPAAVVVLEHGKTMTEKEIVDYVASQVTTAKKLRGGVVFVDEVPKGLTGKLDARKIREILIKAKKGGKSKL
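Purified P. pyralis luciferase (10nM final) with 10uM D-luciferin and 10uM ATP (Km levels) in 50mM Tris acetate pH 7.5, 10mM Mg acetate, 0.01% Tween-20, 0.05% BSA; qHTS 6-point titration, ~60 µM downward; luminescence read.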
A number is an active result; n = inactive; u = inconclusive; x = no result given; [ ] = remark or other dose. Unless noted, the call rests on the fitted dose curve; in most records, active means well fitted curve in the direction sought with a large enough effect; inconclusive means small, poorly fitted or top-dose-only effect, or another doubt; inactive means no such curve, though single readings can be large; an effect the other way counts as inactive or inconclusive.

SMILES	ELG1 genotoxic	NPC1 prom act	SMN2 splice enh	Rab9 prom act	uPA generation	FLuc modulator
O=[N+]([O-])c1cccc(NC(=S)N2CCc3ccccc3C2)c1	n	u	u	n	n	u
O=C(Nc1cc([N+](=O)[O-])ccc1O)c1cccc([N+](=O)[O-])c1	n	u	x	u	n	u
CC(=O)Nc1ccc(N/C=C/C(=O)c2ccc(Cl)cc2)cc1	n	u	x	u	n	n
O=C(/C=C/c1ccccc1)NC(=S)Nc1ncccn1	n	n	x	n	n	17µM
O=C(Nc1ccc(Nc2ccccc2)cc1)c1ccc(Cl)cc1Cl	x	x	x	x	n	x
O=C(Nc1nc(-c2cccs2)cs1)c1ccc(Cl)cc1	u	n	n	n	n	11µM
COc1cc(NC(=O)c2ccc(-c3nc(COc4ccccc4)c(C)o3)cc2)cc(OC)c1	x	x	x	x	x	n
C=CCNC(=S)Nc1sc2c(c1C#N)CCCC2	n	n	n	n	n	21.3µM
O=C(CSc1nc2ccc(Cl)cc2[nH]1)c1cccs1	n	n	x	n	n	13.5µM
COC(=O)Cc1c(O)ccn(CCc2c[nH]c3ccccc23)c1=O	n	n	n	n	n	n
Cc1cccc(OCC(=O)Nc2cccc(-c3nc4ccccc4s3)c2)c1	x	x	3.2µM	x	x	6µM
CCCNC(=O)Nc1nc2ccccc2s1	u	2.24µM	x	2.51µM	n	9.53µM
CCCc1ccc(OC(C)C(=O)Nc2sc3c(c2C(=O)OC)CCCCC3)cc1 (stereo not given)	x	x	n	x	x	n
O=[N+]([O-])c1ccccc1NCCNS(=O)(=O)c1ccc(Cl)cc1	n	n	n[1.84 µM]	n	n	n
C=CC[C@]12CC=CC(=O)[C@@]1(O)O[C@H](c1ccc(OC)c(OC)c1)[C@H]2C	x	x	x	x	7.9µM	x
COc1ccc(-c2nc(-c3ccccc3)oc2NC(C)C)cc1	x	x	n	x	x	x
O=C(O)c1ccc2c(c1)C(=O)N([C@H](Cc1c[nH]c3ccccc13)C(=O)O)C2=O	x	n	x	n	x	n
COc1ccc2nc(NC(=O)c3cccc(N4C(=O)CCC4=O)c3)sc2c1	n	n	x	n	4.5µM	0.85µM
O=C(O/N=C/c1ccc2c(c1)OCO2)c1ccccc1Cl	n	n	n	n	x	0.953µM
O=C(NC(=S)Nc1ccc(Cl)cn1)C12CC3CC(CC(C3)C1)C2	n	u	n	u	n	11µM
COc1ccc(NC(=O)CSc2nc3nc(C)c(Cc4ccccc4)c(C)n3n2)cc1OC	x	x	x	x	x	n
O=c1c2ccccc2[nH]c2ccc(O)cc12	u	n	x	n	n	u
O=C(O)c1ccc(N/N=C/c2cc3c(cc2[N+](=O)[O-])OCO3)cc1	n	n	n	n	n	u
CCc1sc(C(=O)Nc2cccc(C(C)=O)c2)cc1C	n	n	u	u	n	11µM
Cc1ccc2nc(N3CCN(C(=O)C4COc5ccccc5O4)CC3)sc2c1 (stereo not given)	x	x	x	x	x	8.5µM
SMILES	ELG1 genotoxic	NPC1 prom act	SMN2 splice enh	Rab9 prom act	uPA generation	FLuc modulator
O=c1[nH]c2ccc(NCc3ccc(-c4cccc(Cl)c4)o3)cc2[nH]1	x	x	x	x	x	n
O=C(CCS(=O)(=O)c1ccccc1)Nc1cccc(-c2nc3ccccc3s2)c1	u	u	n	u	u	6.7µM
Cc1c(Cl)c([N+](=O)[O-])nn1CC(=O)NC(C)C1CC2CCC1C2 (stereo not given)	n	n	n	n	n	n
COc1ccc(Br)cc1C(=O)Nc1cccc(NC(=O)c2ccco2)c1	n	n	x	n	n	24µM
CCCCN(C)C(=O)c1ccc2c(c1)N(Cc1ccc(F)cc1)C(=O)c1ccccc1S2(=O)=O	x	x	n	x	x	n
CC(C)(C)c1ccc(C(=O)N2CCCC(c3nc4c(nnn4Cc4cccc(F)c4)c(=O)[nH]3)C2)cc1 (stereo not given)	x	x	n	x	x	n
COc1cccc(C(=O)O/N=C(\N)c2ccccn2)c1	u	2.5µM	x	3.2µM	u	0.076µM
O=C(CSc1nc2c(oc3ccccc32)c(=O)[nH]1)Nc1cccc(Cl)c1	x	x	20µM	x	x	1.2µM
CCOc1c(Cl)cc(C(=O)Nc2ccccc2C(=O)O)cc1Cl	n	n	u	u	n	19µM
O=C(c1ccccc1F)N1c2nc(-c3ccco3)nn2C2(CCCCC2)[C@@H]2CCCC[C@@H]21	x	x	x	x	x	n
CCOc1ccc2nc(NC(=O)C3CSC4(C)CCC(=O)N34)sc2c1 (stereo not given)	n	n	x	n	u	21µM
O=C(NC1=NCCS1)c1cc(-c2ccc(-c3ccccc3)cc2)nc2ccccc12	n	3.98µM	n[1.84 µM]	1.78µM	n	0.849µM
CCOc1ccc(CCNC(=O)CCc2c(C)nc3c(c(C)nn3-c3ccccc3)c2C)cc1OCC	x	x	n	x	x	n
CCOc1ccc(Nc2ncnc3c2cnn3-c2ccccc2)cc1	18µM	n	n	n	n	n
CCCCNC(=S)NNC(=O)c1cc(-c2cccnc2)nc2ccccc12	n	n	x	n	n	15µM
COc1ccc(NC(=O)CSc2nncn3c2cc2occc23)c(OC)c1	x	x	x	x	x	n
O=C(Nc1ccc(C(=O)N2CCN(c3ccc(Cl)cc3)CC2)cc1)c1nsc2ccccc12	x	x	x	x	x	1.1µM
c1ccc2nc(-c3nccs3)ccc2c1	u	n	n	u	n	13µM
O=C(c1cc(-c2cccs2)nc2ccccc12)N1CCN(c2ccccc2)CC1	n	n	n	n	n	11µM
COc1ccc(CC(=O)NCC(=O)N=Nc2c(O)[nH]c3ccccc23)cc1	n[9.26 µM]	n	x	n	n	n
O=c1oc2ccccc2cc1-c1ccc(O)cc1	u	u	u	3.5µM	n	12µM
COc1ccc(-c2nc(-c3ccc(NC(=O)c4ccc(Br)o4)cc3)no2)cc1OC	u	n	n	n	n	u
CN(/N=C/c1cccnc1)c1cnc2ccccc2n1	u	u	11µM	2.8µM	n	5.4µM
COc1ccc(CCNC(=O)c2c(O)nc3c(C)cccn3c2=O)cc1OC	x	x	n	x	x	n
Cc1nn(C(=O)c2ccco2)c(C)c1Br	n	n	n	n	n	n
SMILES	ELG1 genotoxic	NPC1 prom act	SMN2 splice enh	Rab9 prom act	uPA generation	FLuc modulator
COC(=O)c1ccc(NC(=O)c2ccc3nc(C)sc3c2)cc1	u	0.794µM	x	0.708µM	n	n
CC(OC(=O)c1cc2c(s1)CCCCC2)C(=O)NC(N)=O (stereo not given)	n	n	n	n	n	24µM
Cc1ccc(-n2ncc(C(=O)NCc3ccco3)c2C2CCN(C(=O)OC(C)(C)C)CC2)cc1C	x	x	x	x	x	n
CCc1nnc(NC(=O)c2ccc(S(C)(=O)=O)cc2)s1	n	u	x	n	n	21.3µM
O=C1OCc2cc(NC(=O)C3COc4ccccc4O3)ccc21 (stereo not given)	n	n	n	n	n	n
COc1cc(C(=O)Nc2ccc(O)cc2C(=O)O)ccc1OC(C)=O	n	n	x	n	x	12µM
COC(=O)c1sc(NC(=O)c2c(C)noc2C)nc1C	u	n	x	n	n	24µM
